Data on 36 compounds can be found in PubChem BioAssay (EPA / NIEHS).

As usually defined, the AC50 is the concentration giving half of the maximal activity seen.

Where “and” joins values, the source holds several entries; their conditions need not be identical. Equal entries are not always repeated. Results filed as inconclusive are left out. Calls of active or inactive are those of the source. The calls were made as follows, unless noted: active = hit-call score of the fitted dose curve at least 0.9, where 1 is the maximum; inconclusive = response in the unintended direction; inactive = score below 0.9.

Assay [1] concerns the target Luciferin 4-monooxygenase (Photinus pyralis) (UniProt P08659). Kind of assay: CCTE_Simmons_QuantiLum_inhib_2: CCTE's Firefly Luciferase Inhibition Assay, Simmons Lab (AID 2283767).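 As to AC50: potency for inhibitors that lower luciferase luminescence relative to DMSO.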 A digest of the protocol: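 First, 5 ng purified luciferase in phosphate buffer with BSA is dispensed per well. Next, test chemicals (5 nM to 87.5 uM final, 0.5% DMSO) are added and incubated 30 min at 37C in darkness. Finally, luciferin reagent is injected and luminescence read kinetically.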

A short description of assay [2]: ACEA_AR_agonist_AUC_viability: ACEA Biosciences xCELLigence Real-Time Cell Analysis on Androgen Receptor Agonism for Viability (AID 2283775).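 As to AC50: viability read 80 hours after compound addition.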 A digest of the protocol:
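22Rv1 cells; impedance growth kinetics; 8-pt 1:4 dilutions from 100 uM top final, ≤0.5% DMSO; n = 2; 80 h read; AUC viability, loss-of-signal vs DMSO.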

Assay [3] in a line: STM_H9_OrnCyssISnorm_ratio: Stemina devTOX quickPredict H9 human embryonic stem cell (hESC)-based Assay for Ornithine (ORN):Cystine (CYSS) Ratio (AID 2283714). The method, boiled down: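 Ratio of internal-standard-normalized ornithine to cystine, measured by UPLC-HRMS in spent media from the last 24 h. H9 cells kept pluripotent, dosed 72 h with daily media and compound renewal; DMSO 0.1% serves as baseline.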

A short description of assay [4]: CCTE_Padilla_ZF_144hpf_TERATOSCORE: (Legacy) CCTE's 144 Hour Post-fertilization zebrafish Assay Teratoscore, Padilla Lab (AID 2283679; active = hit-call score of the fitted dose curve at least 0.9, where 1 is the maximum; inactive = score below 0.9;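 also: zebrafish embryos with chorions exposed by immersion from 6-8 hpf to 5 dpf with daily renewal; teratogenicity score from eye scoring of death hatching and malformations at 144 hpf; higher score means more developmental defects relative to DMSO baseline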). The method, boiled down:
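Larvae scored by eye at 144 hpf for death, hatching and malformations after a day in clean Hanks'. Before that, daily-renewed exposure at 80 uM (0.4% DMSO, 26C) from roughly 6-8 hpf through 5 dpf, 4 embryos per chemical.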

Assay [5] can be described thus: CEETOX_H295R_MTT_cell_viability: Viability Assessment in the CeeTox HT-H295R MTT Assay (AID 2283718; active = hit-call score of the fitted dose curve at least 0.9, where 1 is the maximum; inactive = score below 0.9;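 as to AC50: curve fitted both ways so AC50 may mark viability loss or gain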). A digest of the protocol:
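MTT reduction (0.5 mg/ml, 4 h at 37 C; absorbance at 570 and 650 nm) gave viability as background-corrected percent change versus controls. H295R cells had 48 h forskolin (10 uM) prestimulation, then 48 h chemical exposure at 0.1% DMSO.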

Assay [6] concerns chicken Androgen Receptor (AR), gene 422165. Description: ATG_chAR_XSP1: Attagene TRANS-FACTORIAL Multi-Species (XSP1) HepG2 Assay for chicken Androgen Receptor (AR) (AID 2283768). A digest of the protocol:
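Reporter mRNA read by RT-PCR with fluorescent labelling and capillary electrophoresis 24 h after chemical dosing of transiently transfected HepG2 cells. Chicken AR-Gal4 chimera, partially stimulated with 3 nM 6-alpha-fluorotestosterone; activity fitted upward relative to DMSO.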

In assay [7] the test system is frog Androgen Receptor (AR), gene 399456. Kind of assay: ATG_frAR_XSP1: Attagene TRANS-FACTORIAL Multi-Species (XSP1) HepG2 Assay for frog Androgen Receptor (AR) (AID 2283770).
Assay [8] deals with zebrafish Estrogen Receptor (ESR1), esr1 (gene 259252) (UniProt P57717). Kind of assay: ATG_zfER1_XSP1: Attagene TRANS-FACTORIAL Multi-Species (XSP1) HepG2 Assay for zebrafish Estrogen Receptor (ESR1) (AID 2283772). The protocol:
ATG_XSP1_multi-species_TRANS is a cell-based, multiplexed assay created by modifying the existing Attagene TRANS-FACTORIAL system to include a panel of nuclear receptors from some or all the following species: human (Homo sapiens), mouse (Mus musculus), frog (Xenopus laevis), zebrafish (Danio rerio), chicken (Gallus gallus), and turtle (Chrysemys picta). The ECOTOX-FACTORIAL format uses HepG2, a human liver cell line, with measurements taken at 24 hours after chemical dosing in a 24-well plate. Xsp1 included 3 nM 6-alpha-fluorotestosterone to partially stimulate the androgen receptor.ATG_zfER1_XSP1 is one of 29 assay components measured or calculated from the ATG_XSP1_multi-species_TRANS assay. It is designed to make measurements of mRNA induction, a form of inducible reporter, as detected with fluorescence intensity signals by Reverse transcription polymerase chain reaction (RT-PCR) and Capillary electrophoresis technology.The assay endpoint ATG_zfER1_XSP1 was analyzed in the positive analysis fitting direction relative to DMSO as the negative control and baseline of activity. […] Furthermore, this assay endpoint can be referred to as a primary readout, because this assay has produced multiple assay endpoints where this one serves a reporter gene function. […]

Assay [9] deals with zebrafish Estrogen Receptor (ESR2B), gene 317733. Description: ATG_zfER2b_XSP1: Attagene TRANS-FACTORIAL Multi-Species (XSP1) HepG2 Assay for zebrafish Estrogen Receptor (ESR2B) (AID 2283773). The method, boiled down:
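Medium contained 3 nM 6-alpha-fluorotestosterone. Reporter mRNA induction by exogenous zebrafish ER2b-Gal4 chimera was read 24 h post-dose in transiently transfected HepG2 cells, using RT-PCR, fluorescent labelling, HpaI digestion and capillary electrophoresis.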

For assay [10], the system named is frog Estrogen Receptor (ESR2), gene 100174814. Kind of assay: ATG_frER2_XSP1: Attagene TRANS-FACTORIAL Multi-Species (XSP1) HepG2 Assay for frog Estrogen Receptor (ESR2) (AID 2283774). The method, boiled down:
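Reporter mRNA from a multiplexed TRANS system, measured by RT-PCR with fluorescent labelling and capillary electrophoresis, 24 hours after chemical exposure. Human HepG2 liver cells carried exogenous frog ER-Gal4 chimera; medium included 3 nM 6-alpha-fluorotestosterone; increases versus DMSO analysed.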

Chain of Luciferin 4-monooxygenase (Photinus pyralis) (P08659 whole entry, looked up): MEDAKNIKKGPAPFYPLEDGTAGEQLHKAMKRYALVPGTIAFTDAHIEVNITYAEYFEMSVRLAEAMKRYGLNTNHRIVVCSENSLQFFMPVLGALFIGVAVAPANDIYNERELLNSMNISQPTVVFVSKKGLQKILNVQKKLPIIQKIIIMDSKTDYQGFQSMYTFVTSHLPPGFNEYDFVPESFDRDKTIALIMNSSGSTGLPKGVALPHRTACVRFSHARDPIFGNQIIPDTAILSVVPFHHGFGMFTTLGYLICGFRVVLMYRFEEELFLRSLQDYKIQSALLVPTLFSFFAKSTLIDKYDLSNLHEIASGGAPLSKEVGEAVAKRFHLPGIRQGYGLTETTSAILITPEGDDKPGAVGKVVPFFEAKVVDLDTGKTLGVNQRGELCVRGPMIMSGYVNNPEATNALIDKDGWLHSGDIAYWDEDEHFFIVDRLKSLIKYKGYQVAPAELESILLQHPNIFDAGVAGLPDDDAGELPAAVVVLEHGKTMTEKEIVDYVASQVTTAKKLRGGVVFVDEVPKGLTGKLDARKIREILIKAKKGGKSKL
Chain of zebrafish Estrogen Receptor (ESR1), esr1 (gene 259252) (P57717 whole entry, looked up): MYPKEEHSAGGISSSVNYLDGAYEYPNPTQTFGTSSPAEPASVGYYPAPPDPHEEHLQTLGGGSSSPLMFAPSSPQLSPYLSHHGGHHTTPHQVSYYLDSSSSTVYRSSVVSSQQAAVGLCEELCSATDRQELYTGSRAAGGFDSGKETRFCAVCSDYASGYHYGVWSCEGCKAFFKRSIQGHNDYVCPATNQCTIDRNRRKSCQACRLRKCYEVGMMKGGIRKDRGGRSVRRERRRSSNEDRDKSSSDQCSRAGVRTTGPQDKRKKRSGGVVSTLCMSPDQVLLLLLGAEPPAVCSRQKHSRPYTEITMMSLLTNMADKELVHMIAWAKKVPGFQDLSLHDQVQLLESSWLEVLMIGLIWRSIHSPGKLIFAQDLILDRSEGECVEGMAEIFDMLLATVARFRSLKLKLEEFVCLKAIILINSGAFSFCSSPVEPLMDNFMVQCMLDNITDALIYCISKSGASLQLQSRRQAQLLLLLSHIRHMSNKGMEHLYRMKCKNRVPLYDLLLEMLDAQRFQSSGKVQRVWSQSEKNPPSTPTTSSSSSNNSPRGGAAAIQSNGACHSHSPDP

On to `O=S1(=O)OC(c2ccc(O)cc2)(c2ccc(O)cc2)c2ccccc21`, for which, in assay [1], the AC50 is 36.6 µM (active) and 21.5 µM (active).

With `c1ccc2c(c1)ccc1cc3c(ccc4ccccc43)cc12`, the AC50 in assay [1] was 0.105 µM (active); in assay [2], 0.341 µM (active).

As to `CC/C=C\C/C=C\C/C=C\CCCCCCCC(=O)O`, the call in assay [1] and in [2] was inactive.

In the case of `CCCCCCCC[N+](C)(CCCCCCCC)CCCCCCCC`, the half-maximal activity concentration (AC50) in [1] was 86 µM (active); in [2] it was 1.03 µM (active).

On to `Nc1ccc(N)c(Cl)c1`, for which the AC50 in assay [3] is 13.5 µM (active).

As for `COCc1c(C(C)C)nc(C(C)C)c(/C=C/[C@@H](O)C[C@@H](O)CC(=O)O)c1-c1ccc(F)cc1`, in [4], the AC50 is 78.1 nM (active) and 159 nM (active). Also, in [5], the compound was classed as inactive.

On to `O=C1CCCCCCCCCCC(=O)OCCO1`, for which, in assay [3], the result was inactive.

With `S=C(NC1CCCCC1)NC1CCCCC1`, the result in assay [5] was inactive.

`CN(C)c1ccc(C(=N)c2ccc(N(C)C)cc2)cc1`: the concentration at half-maximal activity (AC50) in assay [5] is 0.0018 µM (active); in [2] it was 3.18 µM (active). In [1], the outcome was inactive.

`C1=CCCC1`: the result in assay [5] was inactive.

For the compound `O=C(C=Cc1ccccc1)OCc1ccccc1`, the outcome in [5] was inactive.

Consider `CO[Si](CCC1CCC2OC2C1)(OC)OC` (stereo not drawn), for which, in assay [5], the result was inactive.

Take `C=COCCCC`: the call in [5] was inactive.

As to `CCOC(=O)c1ccccc1C(=C1C=C(Br)C(=O)C(Br)=C1)c1cc(Br)c(O)c(Br)c1`, the AC50 in assay [3] was 3.9 µM (active).

As to `CCCCC/C=C\CCC=O`, the call in assay [5] was inactive. Besides, the AC50 in assay [2] was 16.6 µM (active).

Take `C1=Cc2ccccc2C1`: the compound was called inactive in [1] and in assay [2].

For `CCOC(=O)Cc1cccc2ccccc12`, in [5], the compound was called inactive.

In the case of `CCN(CCC#N)c1ccc(N=Nc2c(Cl)cc([N+](=O)[O-])cc2Cl)cc1`, the AC50 was 53.8 µM (active) in [1] and 3.43 µM (active) in assay [2].

As to `CN(C)c1ccc(N=Nc2ccccc2C(=O)O)cc1`, the AC50 in [3] is 37.5 µM (active); in assay [2], 6.64 µM (active).

As to `CC(C)(C)c1ccc(N)cc1`, the outcome in [1] was inactive.

For the compound `CCCCNc1ccc(NCCCC)c2c1C(=O)c1ccccc1C2=O`, the outcome in assay [5] was inactive.

In the case of `COC(=O)c1c(C)cc(O)c(C)c1O`, the result in assay [5] and in assay [1] was inactive.

With `C1CN(SSN2CCOCC2)CCO1`, the call in [1] and in assay [2] was inactive.

Consider `C#CC1(O)CC[C@H]2[C@@H]3CCC4=CCCC[C@@H]4[C@H]3CC[C@@]21C` (stereo partly drawn), for which the compound was classed as inactive in [5].

Take `CC(C)(C)c1ccc(-c2ccc(C(C)(C)C)cc2)cc1`: the compound was classed as inactive in [1] and in assay [2].

As for `CCCCC/C=C\C/C=C\CCCCCCCC(=O)OC`, the compound was called inactive in [1] and in assay [2].

As for `COc1ccc2nc(N)sc2c1`, the result in [5] was inactive.

`O=C(c1ccccc1)c1ccc(O)c(O)c1O`: the call in assay [1] was inactive.

For the compound `Cc1ccc(C(C)c2ccc(C)c(C)c2)cc1C`, the compound was classed as inactive in assay [5] and in [2].

On to `O=S(=O)(O)c1ccccc1C=Cc1ccc(-c2ccc(C=Cc3ccccc3S(=O)(=O)O)cc2)cc1`, for which the compound was called inactive in assay [1].

With `Cc1ccc(N/N=c2\c(=O)cc/c(=N/Nc3ccc(S(=O)(=O)O)cc3)c2=O)c(C)c1`, the half-maximal activity concentration (AC50) in assay [1] is 53.8 µM (active).

As for `Oc1ccc(Cl)cc1Cc1cc(Cl)ccc1O`, the outcome in assay [5] was inactive. Also, the half-maximal activity concentration (AC50) in [2] is 11.5 µM (active).

For `O=C(Nc1ccccc1SSc1ccccc1NC(=O)c1ccccc1)c1ccccc1`, the call in assay [5] was inactive.

In the case of `CCCCCCCCCCCCCOP(=O)(O)O`, the result in assay [5], in [1] and in assay [2] was inactive.

Consider `CNC(=S)NN`, for which the result in [1] was inactive.

For the compound `O=C(c1ccc(O)cc1)c1ccc(O)cc1O`, the AC50 in assay [6] is 1.56 µM (active); in assay [7] it was 2.78 µM (active); in assay [8], 1.76 µM (active); in [9] it was 1.23 µM (active); in assay [10], 0.729 µM (active).
